For 26 molecules, Potency and activity, negative = inhibition results are on record in PubChem BioAssay AID504332 (National Center for Advancing Translational Sciences (NCATS), 2011).

Among all 350,000 compounds or so, about 31,000 (8.9%) were called active. Entries that show only a call come without a potency. About 15% were inconclusive and are not listed. Only a selection was taken, and actives are over-represented in it overall. Unmarked numbers belong to inactive results. Calls come from the whole dose curve; as a rule, active = well fitted inhibition curve with a large enough effect; inconclusive = small, poorly fitted or top-dose-only effect; inactive = no such curve, though single readings can be large or run the other way.
Potency is the fitted concentration of half-maximal effect.

Sequence of Histone-lysine N-methyltransferase EHMT2 (Homo sapiens) (Q96KQ7 913-1193 limits assumed): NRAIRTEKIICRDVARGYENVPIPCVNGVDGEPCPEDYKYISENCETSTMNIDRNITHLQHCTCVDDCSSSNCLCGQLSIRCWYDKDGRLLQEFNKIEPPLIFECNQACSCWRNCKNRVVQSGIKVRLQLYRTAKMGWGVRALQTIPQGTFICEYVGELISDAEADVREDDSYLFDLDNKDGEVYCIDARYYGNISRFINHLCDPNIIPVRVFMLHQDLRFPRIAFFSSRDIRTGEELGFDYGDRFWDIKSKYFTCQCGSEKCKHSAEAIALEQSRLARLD

The experiment deals with Histone-lysine N-methyltransferase EHMT2 (Homo sapiens) (UniProt Q96KQ7). As to the kind of experiment: qHTS Assay for Inhibitors of Histone Lysine Methyltransferase G9a. Note: nearly all actives have a fitted effect of over 75% in size. The conditions noted are these: G9a H3K9 monomethylation, AlphaScreen, 2 h; series mostly up to 59 µM. In outline:
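Using a bead-based AlphaScreen, monomethylated H3K9 product from 2 h room-temperature reactions (G9a 20 nM, peptide 500 nM, SAM 20 uM) was detected with 0.5 ug/mL rabbit anti-H3K9me1 antibody.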
Turning to `Clc1ccc(C[n+]2cc(-c3ccccc3)n3c2CCC3)cc1`, the Potency result was “inactive”.

On to `CCC(=O)N1CCc2cc(S(=O)(=O)NCCC(=O)Nc3cccc(C)c3C)ccc21`, for which the Potency result is “inactive”.

As for `CCCNC(=O)c1c(N)n(-c2ccc(S(N)(=O)=O)cc2)c2nc3ccccc3nc12`, the Potency was 50.1 µM (active).

Consider `Cc1cccc(C)c1NC(=O)CN(C)C(=O)CCC(=O)c1ccccc1`, for which the activity, negative = inhibition was 11.7% [at 2.33 µM].

As for `COc1cc(C(=O)NCC(c2ccco2)N2CCCC2)ccc1OCc1ccccc1` (stereo unspecified), the Potency entry is “inactive”.

For `COCCNc1cc(-c2ccccc2)nc2cc(-c3cccc(F)c3)nn12`, the Potency result is “inactive”.

With `O=C(NCC(c1ccco1)N1CCc2ccccc2C1)c1ccccc1Cl` (stereo unspecified), the Potency entry is “inactive”.

On to `COc1ccccc1N=Cc1c(O)c2ccccc2oc1=O`, for which the Potency entry is “inactive”.

For the molecule `CN(C)C(=O)c1nc2ccc(Cl)cn2c1CN1CCN(c2ncccn2)CC1`, the Potency entry was “inactive”.

Regarding `CCN(C(=O)COC(=O)C1CCN(S(=O)(=O)c2ccc(C)c(C)c2)CC1)C1CCS(=O)(=O)C1` (stereo unspecified), the activity, negative = inhibition was 7.98% [at 2.33 µM].

As to `CCc1ccc(C2C(C(=O)Nc3ccccc3)=C(C)Nc3c(C(=O)Nc4ccc(C)cc4)cnn32)cc1` (stereo unspecified), the Potency result was “inactive”.

Consider `COc1cccc(Cn2c(SCc3ccc(C(=O)N4CCC(C)CC4)cc3)nc3ccncc32)c1`, for which the Potency is 1.78 µM (active).

As to `Cc1cccc(NC(=O)c2nc(S(=O)(=O)Cc3ccccc3)ncc2Cl)c1`, the Potency is 39.8 µM (active).

In the case of `Cc1csc(=NC(=O)c2ccccc2)n1CCO`, the Potency entry was “inactive”.

For `CC(C)(C)C1C/C(=C/c2ccco2)C(=O)/C(=C/c2ccco2)C1` (stereo unspecified), the Potency is 39.8 µM (active).

As to `Cc1ccccc1NC(=O)Cn1c(=O)n(CCCCC(=O)NCc2ccccc2Cl)c(=O)c2ccccc21`, the Potency result is “inactive”.

With `O=C(N/N=C/c1ccoc1)c1ccc(Cl)cc1Cl`, the Potency result was “inactive”.

Regarding `O=C(NCC1CCCO1)c1cc2c([nH]c3ccccc32)c(-c2ccc(F)cc2)n1` (stereo unspecified), the activity, negative = inhibition is 6.78% [at 12.7 µM].

As to `COc1ccc(N(CCC(=O)NCCc2ccccc2)S(=O)(=O)c2ccc(C)cc2C)cc1`, the activity, negative = inhibition is 12.2% [at 12.7 µM].

As for `CCCNC(=S)N1CCC(NC(=O)c2ccc(OC)cc2)CC1`, the Potency entry was “inactive”.

As to `O=S(=O)(NC1CCN(S(=O)(=O)c2ccc3c(c2)OCCO3)CC1)c1c(F)cccc1F`, the activity, negative = inhibition is 3.66% [at 12.7 µM].

With `Cc1cc2n(n1)C(c1cc(C(C)(C)C)c(O)cc1O)Nc1ccccc1-2` (stereo unspecified), the Potency entry is “inactive”.

Consider `CCOC(=O)N1CCN(C(=O)COc2ccc3oc4c(c3c2)CCCC4)CC1`, for which the activity, negative = inhibition is 14.4% [at 2.33 µM].

Consider `CCn1cc(C(=O)NCc2ccccc2)c(=O)c2cc(S(=O)(=O)N3CCCCC3)ccc21`, for which the Potency result was “inactive”.

As to `CSc1nc(-c2ccccc2Cl)nc2c1Cc1c(CO)cnc(C)c1O2`, the Potency entry is “inactive”.

In the case of `O=C(CSc1cccc[n+]1[O-])NCCCc1ccccc1`, the Potency result is “inactive”.
